VACV Venus inh: inhibitors of vaccinia virus (Venus reporter). Vaccinia virus Venus reporter expression, fluorescence. Potency, µM (top dose mostly 36.5 µM), hits mostly inhibitors. actives 0.46% (n = 330,000). AID 720580; calls by dose curve; tested in A549 cells; also: nearly all actives have a fitted effect of over 30% in size
HCV inhibitor: HCV inhibition. actives 3.4% (n = 340,000). Potency, µM (series often up to 41.8 µM), actives largely listed as inhibitors. Huh7.5.1 HCVcc-Cre infection, luciferase reporter, 44 h; active = well fitted inhibition curve with a large enough effect; inconclusive = small, poorly fitted or top-dose-only effect, or another doubt; inactive = no such curve, though single readings can be large or run the other way
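Infectious HCV cell culture screen: compound-treated cells (1,000/well, pre-plated 4 h) are infected with HCVcc-Cre at roughly 0.5 moi and grown 44 h. Infection is quantified by luciferase signal after 15 min substrate incubation at room temperature.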
HCMV inh: blocks human cytomegalovirus replication; HFF cells, HCMV-luciferase reporter, 72 h; hits give low values; AID 1259415; actives 4.5% (n = 410,000); activity change, negative = inhibition, % at 57.5 µM; in the data active = activity change below about -60%; inconclusive = no clear call, values can overlap the other calls; inactive = above about -39%
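Human foreskin fibroblasts infected with luciferase-reporter HCMV at MOI 1 PFU/cell, compounds at two doses. Luciferase measured 72 h post infection; normalized to buffer-only basal and Salinomycin (10uM) controls.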
FMDV antiviral: antivirals against foot and mouth disease virus | Potency, µM (titrated, usually from 57.9 µM), most hits filed as inhibitors | actives 1.2% (n = 410,000) | AID 1159524 | FMDV antiviral cell-based qHTS; calls by dose curve; tested in HEK293T cells; also: read-out not given here; nearly all actives have a fitted effect of over 45% in size
Vaccinia mCherry: vaccinia inhibition (mCherry reporter); Potency, µM (top dose mostly 36.5 µM), hits mostly inhibitors; AID 720579; actives 0.63% (n = 310,000); Vaccinia virus mCherry reporter infection, fluorescence; calls by dose curve; tested in A549 cells; also: nearly all actives have a fitted effect of over 35% in size
Each line names hits and unclear results; the compound was inactive in the other large screens. Compounds with a hit are over-represented: about 7.3% of the library has one in this group of screens.

Cc1cc(Nc2ccccc2C)c2cccc(C)c2n1	none (no result: HCV inhibitor)
CC1(C)C(=O)NC2=C1C(=O)C(=O)c1ccccc12	FMDV antiviral 14.1µM (no result: VACV Venus inh, HCV inhibitor, HCMV inh, Vaccinia mCherry)
CC1=C(c2ccc(C)cc2)S(=O)(=O)NC1=NCCCN1CCN(c2ccc(F)cc2)CC1	Vaccinia mCherry inconclusive (no result: HCV inhibitor)
Cc1cc(N2CCN(C(=O)c3ccco3)CC2)n2nc(-c3cccc(F)c3)cc2n1	HCV inhibitor 10µM, HCMV inh -63, FMDV antiviral inconclusive (no result: VACV Venus inh, Vaccinia mCherry)
O=C(Nc1ccc2ccccc2c1)c1nc(S(=O)(=O)Cc2ccccc2F)ncc1Cl	none (no result: HCV inhibitor, HCMV inh, FMDV antiviral)
COc1ccc(CNc2nc(-c3ccc4c(c3)OCO4)nc3ccccc23)c(OC)c1	none (no result: VACV Venus inh, HCV inhibitor, HCMV inh, Vaccinia mCherry)
CCOc1ccc(NC(=O)CCCn2c(C)c3cnn(-c4ccccc4)c(=O)c3c2C)cc1	none (no result: HCV inhibitor)
O=C(NCCc1ccccc1)c1cnc2sc(N3CCCCC3)nn2c1=O	none (no result: HCV inhibitor)
COc1ccc(CCN2CCC(CNC(=O)c3cnn(-c4cccc(Cl)c4)c3C3CCN(C(=O)OC(C)(C)C)CC3)CC2)cc1	VACV Venus inh inconclusive, HCMV inh -101, Vaccinia mCherry inconclusive (no result: HCV inhibitor)
Cc1ccc(NC(=O)C(=O)NCC2OCCc3ccccc32)cc1 (stereo unspecified)	none (no result: VACV Venus inh, Vaccinia mCherry)
CC(=O)c1ccc(Oc2cc(C)nc(NCc3ccccc3)n2)cc1	HCV inhibitor 13µM
O=C(NCC1CCCO1)C(c1ccc(F)cc1)N(Cc1ccc(F)cc1)C(=O)Cn1nnc(-c2cccs2)n1 (stereo unspecified)	HCV inhibitor 2.51µM
c1ccc(-c2nnc(N3CCN(c4ccccn4)CC3)c3ccccc23)cc1	HCV inhibitor 14µM, HCMV inh inconclusive (no result: VACV Venus inh, Vaccinia mCherry)
COc1ccccc1C=CC(=O)C=Cc1ccccc1OC	VACV Venus inh inconclusive, HCV inhibitor inconclusive, HCMV inh -99.9, FMDV antiviral inconclusive, Vaccinia mCherry inconclusive
OCC1OC(n2cnc3c(NCc4ccccc4O)ncnc32)C(O)C1O (stereo unspecified)	VACV Venus inh inconclusive, HCMV inh -100, Vaccinia mCherry inconclusive
O=C(N/N=C\C=C\c1ccc([N+](=O)[O-])o1)c1cccs1	VACV Venus inh inconclusive, HCV inhibitor inconclusive, HCMV inh -65, Vaccinia mCherry 10µM
Cc1ccc(CN(C(=O)COc2ccc(C(C)C)cc2)C2CCS(=O)(=O)C2)o1 (stereo unspecified)	none (no result: HCV inhibitor)
CCCC[C@H]1COCCS(=O)(=O)N1Cc1ccccc1F	HCMV inh -99
Cc1ccccc1OCCn1cc(/C(N)=N/O)c2ccccc21	VACV Venus inh inconclusive, HCV inhibitor inconclusive, FMDV antiviral 28µM, Vaccinia mCherry inconclusive
COCc1ccc(C(=O)NC2CCCc3c2cnn3-c2cc(C)cc(C)c2)s1 (stereo unspecified)	HCV inhibitor 12.6µM, HCMV inh inconclusive
Cc1ccc(C(=O)Nc2ccc(-c3nc4ccccc4s3)c(O)c2)c(C)c1	HCMV inh -62.8 (no result: HCV inhibitor)
Cc1ccc(S(=O)(=O)CCSc2nc(C)cc(C)c2C#N)cc1	VACV Venus inh 10µM, HCV inhibitor inconclusive, Vaccinia mCherry 10µM (no result: FMDV antiviral)
Cc1ncc2c(c1CNC(=O)c1ccc3c(c1)OCO3)CCN(C(=O)c1cc3ccccc3o1)C2	none (no result: HCV inhibitor, HCMV inh)
CN(C)c1nc(NCc2ccccc2)nc(SCC(=O)Nc2ccccc2)n1	HCV inhibitor inconclusive, HCMV inh inconclusive (no result: FMDV antiviral)
Cc1noc(C)c1C(=O)N1CCC[C@@]2(CCN(Cc3cc(C(F)(F)F)cc(C(F)(F)F)c3)C2)C1	none (no result: VACV Venus inh, HCV inhibitor, HCMV inh, Vaccinia mCherry)
O=C(O)CCCN1C(=O)/C(=C\c2ccccc2OCc2ccccc2)SC1=S	HCMV inh inconclusive
COc1c([N+](=O)[O-])ccc(N)c1N	none (no result: HCV inhibitor, HCMV inh, FMDV antiviral)
Cc1ccc(Nc2nc(N/N=C/c3c[nH]c4ccccc34)nc(N3CCOCC3)n2)cc1	VACV Venus inh inconclusive, HCV inhibitor inconclusive, FMDV antiviral inconclusive, Vaccinia mCherry inconclusive
COc1ccc(CCNC(=O)CSc2ccccc2)cc1OC	none
Cc1ccc(S(=O)(=O)Nc2ccc3nc(C)sc3c2)cc1	VACV Venus inh inconclusive, HCV inhibitor inconclusive (no result: HCMV inh, Vaccinia mCherry)
CC(C)c1ccc(NC2=NCC(=O)N2Cc2cccs2)cc1	HCV inhibitor inconclusive, HCMV inh -60.4
CC(O)(c1ccc(F)c(F)c1)c1nc(-c2ccncc2)cs1 (stereo unspecified)	none (no result: HCV inhibitor)
OC1(c2ccc(Cl)cc2)CCN(Cc2cn[nH]c2-c2ccc(F)cc2)CC1	HCV inhibitor 8.91µM, HCMV inh -77.7
CS(=O)(=O)Nc1cccc(-c2ccc3ncnc(NCc4cccnc4)c3c2)c1	none (no result: HCV inhibitor, HCMV inh)
COc1cccc(/C=C/C(=O)OCC(=O)Nc2ccc3c(c2)OCO3)c1	HCMV inh -97 (no result: HCV inhibitor)
COc1ccc(N2CCCC2)c(NC(=O)c2ccc([N+](=O)[O-])o2)c1	HCV inhibitor inconclusive, FMDV antiviral inconclusive
Fc1ccc(-n2ncc3c(Nc4cccc(Cl)c4)ncnc32)cc1	HCMV inh -66 (no result: HCV inhibitor)
Cc1ccc(NC(=S)Nc2cc(-c3ccccc3)[nH]n2)cc1Cl	HCMV inh -72
CCn1c(N2CCN(CC(=O)c3c(C)n(C)c4ccccc34)CC2)nc2c1c(=O)[nH]c(=O)n2C	VACV Venus inh inconclusive, FMDV antiviral inconclusive (no result: Vaccinia mCherry)
CCCC[n+]1c(/C=C/c2c(OC)cc(OC)cc2OC)ccc2ccccc21	Vaccinia mCherry 10µM (no result: HCV inhibitor, HCMV inh, FMDV antiviral)
CN(C/C=C/C#CC(C)(C)C)Cc1cccc2ccccc12	HCMV inh -80, FMDV antiviral inconclusive
Cc1ccc(NC(=O)Cn2c(=O)n(CCCC(=O)NCc3ccc4c(c3)OCO4)c(=O)c3ccccc32)cc1	none (no result: HCV inhibitor)
Cc1cc2c(c(-c3ccc(Cl)cc3)c1)OC(CNC(=O)CCC(=O)N(C)C)C2 (stereo unspecified)	none (no result: HCV inhibitor, HCMV inh)
O=C(c1ccc(COc2ccc(Cl)cc2)o1)N1CCN(Cc2ccc3c(c2)OCO3)CC1	HCV inhibitor 8.9µM (no result: FMDV antiviral)
O=C(COc1ccc2c(-c3ccccc3)cc(=O)oc2c1)Nc1ccc(CCO)cc1	HCV inhibitor 7.1µM, HCMV inh -68, FMDV antiviral inconclusive (no result: VACV Venus inh, Vaccinia mCherry)
NC(=O)C1CCCCc2c1[nH]c1ccc(Cl)cc21 (stereo unspecified)	none (no result: VACV Venus inh, Vaccinia mCherry)
CC(C)(C)NC(=O)CN1CCN(C(=O)CCl)CC1	VACV Venus inh 2.51µM, HCMV inh -63.4, FMDV antiviral inconclusive, Vaccinia mCherry inconclusive
CCC(C)n1c(=S)[nH]c2c(sc3ccc([N+](=O)[O-])cc32)c1=O (stereo unspecified)	HCV inhibitor inconclusive, HCMV inh inconclusive, FMDV antiviral 35µM
COc1cc2c(cc1OC)C(c1c(O)n(CCc3ccccc3)c(=S)[nH]c1=O)NCC2 (stereo unspecified)	HCMV inh -64.4
S=c1[nH]c(=S)c2[nH]cnc2[nH]1	none (no result: HCV inhibitor, HCMV inh, FMDV antiviral)
O=C(Nc1ccc(Br)cc1)c1cccc(C(=O)Nc2ccc(Br)cc2)c1	none (no result: HCV inhibitor)
COc1cccc2c(C)cc3nnc(SCC(=O)Nc4ccc(C)cc4)n3c12	none (no result: HCV inhibitor)
CC1CCCN(C(=O)c2ccc(CNc3c(N4CCCCC4)c(=O)c3=O)cc2)C1 (stereo unspecified)	none
CCCn1c2c(c(=N)c3c1CCC3)CCCC2	HCMV inh -96.8, FMDV antiviral inconclusive
C=CCNC(=S)N/N=C/c1cn(C)c2ccccc12	VACV Venus inh inconclusive, HCV inhibitor 35µM
Cc1ccc(CNC(=O)C2CCCN(S(=O)(=O)c3ccc4c(c3)oc(=O)n4C)C2)cc1 (stereo unspecified)	none (no result: HCV inhibitor)
CCCCNC(=S)N1CCN(c2nc3ccccc3s2)CC1	HCV inhibitor inconclusive (no result: VACV Venus inh, Vaccinia mCherry)

Screening data as filed in PubChem BioAssay.
